Reference: PubChem BioAssay (NCATS)
Inconclusive results are not listed. Active and inactive are the calls of the source. Unless noted, calls come from the whole dose curve; as a rule, active = well fitted curve in the direction sought with a large enough effect; inconclusive = small, poorly fitted or top-dose-only effect, or another doubt; inactive = no such curve, though single readings can be large; an effect the other way counts as inactive or inconclusive.

Key:
[1] = target: Rap guanine nucleotide exchange factor 3 (Homo sapiens) (UniProt O95398); assay: Confirmatory qHTS for antagonist of cAMP-regulated guanine nucleotide exchange factor 3 (EPAC1) (AID 1645880); note: nearly all actives have a fitted effect of over 55% in size; note: potency is the fitted concentration of half-maximal effect
Method in brief: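 Released BODIPY-GDP fluoresces less than Rap1-bound BODIPY-GDP; the signal is followed at 480/540 nm at 5-min intervals over 30 min, after 5 min at room temperature. Reactions contain 100 nM EPAC1, 250 nM RAP1B-BODIPY-GDP and 50 uM GDP; results are normalized to ATA and DMSO.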

[2] = target: Rap guanine nucleotide exchange factor 3 (Homo sapiens) (UniProt O95398); assay: Confirmatory qHTS for agonist of cAMP-regulated guanine nucleotide exchange factor 3 (EPAC1) (AID 1645881);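 note: EPAC1 catalysed release of BODIPY-GDP from Rap1B seen as fluorescence loss; 100% = effect of cAMP agonist control; nearly all actives have a fitted effect of over 75% in size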
[3] = target: Rap guanine nucleotide exchange factor 4 (Homo sapiens) (UniProt Q8WZA2); assay: Confirmatory qHTS for agonist of cAMP-regulated guanine nucleotide exchange factor 4 (EPAC2) (AID 1645884);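 note: nucleotide exchange releases bodipy-GDP from Rap1 and this lowers its fluorescence; % is set by controls: 0 for no effect and ±100 for the full control effect; nearly all actives have a fitted effect of over 65% in size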
[4] = target: Rap guanine nucleotide exchange factor 4 (Homo sapiens) (UniProt Q8WZA2); assay: Confirmatory qHTS for antagonist of cAMP-regulated guanine nucleotide exchange factor 4 (EPAC2) (AID 1645885); note: nearly all actives have a fitted effect of over 25% in size; note: potency is the fitted concentration of half-maximal effect; for activity change, negative = inhibition: % is set by controls: 0 for no effect and ±100 for the full control effect
[5] = target: Rap guanine nucleotide exchange factor 3 (Homo sapiens) (UniProt O95398); assay: Counterscreen qHTS for antagonist of cAMP-regulated guanine nucleotide exchange factor 3 (EPAC1) (AID 1645888); note: % of control where 0% means no effect
Method in brief: (§1)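 Rap1B–BODIPY-GDP (250 nM) with 50 uM GDP; compounds pin-transferred to 9.74 nM–152 uM final (activator) or from 7.32 nM upwards (inhibitor). Fluorescence Ex/Em 480/540 nm read at 5 and 30 min, then after adding cAMP or buffer, at room temperature.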

[6] = target: Rap guanine nucleotide exchange factor 3 (Homo sapiens) (UniProt O95398); assay: Counterscreen qHTS for agonist of cAMP-regulated guanine nucleotide exchange factor 3 (EPAC1) (AID 1645889); note: % of control where 0% means no effect; nearly all actives have a fitted effect of over 40% in size
Method in brief: as §1

[7] = target: Cytochrome P450 1A2 (Homo sapiens) (UniProt P05177); assay: p450-cyp1a2 (AID 410; calls by dose curve; note: potency is the fitted concentration of half-maximal effect)
Method in brief: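 Luminescent demethylation readout: Luciferin-ME (100uM, equal to Km) turned over by 20nM CYP1A2 for 60 min at room temperature after NADPH regeneration addition, following 10 min compound preincubation. Normalization used 57 uM furafylline as full inhibition.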

[8] = target: Glucocorticoid receptor (Homo sapiens) (UniProt P04150); assay: GR-GFP Redistribution (AID 450;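 active = compounds whose dose series gives a full or clear partial fitted curve of increased nuclear translocation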; note: potency is the fitted concentration of half-maximal effect); conditions: U2OS GR-GFP nuclear translocation, laser cytometry, 2 h
[9] = target: Glucocorticoid receptor (Homo sapiens) (UniProt P04150); assay: GR-EFC Redistribution (AID 451; calls by dose curve; note: potency is the fitted concentration of half-maximal effect); conditions: CHO-K1 GR-EFC translocation, beta-gal luminescence, 2 h
Method in brief: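 CHO-K1 cells expressing nuclear EA and GR-ED fragments of b-gal; compounds titrated up to 46 uM final, 2 h at 37 C. GR nuclear translocation read as complemented b-gal luminescence after 1 h RT detection.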

[10] = target: DNA dC->dU-editing enzyme APOBEC-3G (Homo sapiens) (UniProt Q9HC16); assay: qHTS for inhibitors of Vif-A3G interactions: Validation (AID 588379); note: 0% is about no effect
Method in brief: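 Yellow fluorescence (Ex 488, Em 500-530) of Vif-coexpressing HeLa A3G-eYFP cells, scanned by Acumen cytometer, reports blocked A3G degradation. Cells plated at 700/well overnight at 37 deg C before compound addition, then a further overnight compound incubation at 37 deg C.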

[11] = target: Cytochrome P450 3A4 (Homo sapiens) (UniProt P08684); assay: qHTS Assay for Activators of Cytochrome P450 3A4 (AID 885); note: nearly all actives have a fitted effect of over 65% in size
Method in brief: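 Activators are scored by enhanced luminescence from CYP3A4 conversion of luciferin-PPXE (25uM, equal to KM) to luciferin, after 60 min at RT with an NADPH-regenerating system.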

[12] = Confirmation and Secondary Assay for Modulators of Hemoglobin Beta Chain Splicing at IVS2 654 locus (AID 910);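 note: HeLa cells stably carrying EGFP split by mutant beta-globin IVS2-654 intron; % of control where 0% means no effect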
Method in brief: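 HeLa cells stably expressing EGFP interrupted by β-globin IVS2-654 intron, seeded overnight in Opti-MEM/2% FCS, then treated 2 days at 37 °C. Restored splicing read as total peak GFP intensity per well by laser scanning cytometry (488 nm excitation, 500–520 nm emission); 500 nM antisense PNA as control.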

[13] = Confirmation and Secondary Assay for Modulators of Hemoglobin Beta Chain Splicing at IVS2 705 locus (AID 930);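 note: HeLa cells stably expressing the EGFP-705 splicing reporter; GFP fluorescence per well restored by corrected splicing of the IVS2-705 intron in EGFP; series mostly up to about 46 µM; % of control where 0% means no effect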
Method in brief: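 Splice-correction reporter: EGFP cDNA split by beta-globin intron 2 bearing the 705 mutation, stably in HeLa. Compound incubation 2 days, 37C; fluorescent objects 5-250 µm summed per well.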

[14] = target: Ubiquitin carboxyl-terminal hydrolase 1 (Homo sapiens) (UniProt O94782); assay: Inhibitors of USP1/UAF1: Pilot qHTS (AID 504865);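 note: rhodamine fluorescence freed from ubiquitin-rhodamine substrate followed over time; top concentration of the series differs between compounds; % is set by controls: 0 for no effect and ±100 for the full control effect; nearly all actives have a fitted effect of over 35% in size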
Method in brief: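 Enzyme-free wells gave the negative control, while test wells held 1nM USP1/UAF1 preincubated with compound for 15 min at room temperature. Ub-Rho at 150nM final started the reaction, and fluorescence at 480/540 nm was recorded kinetically.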

[15] = target: Cytochrome P450 3A4 (Homo sapiens) (UniProt P08684); assay: qHTS Assay for Inhibitors and Substrates of Cytochrome P450 3A4 (AID 884); note: series mostly up to about 57 µM; % is set by controls: 0 for no effect and ±100 for the full control effect; nearly all actives have a fitted effect of over 50% in size
Method in brief: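 Luminescent readout of luciferin produced by CYP3A4 (20 nM) dealkylation of Luciferin-PPXE, 25 uM (its KM). NADPH-driven reaction ran 60 min at RT after 10 min compound preincubation; data scaled to 57 uM ketoconazole as 100% inhibition.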

Chain of Cytochrome P450 3A4 (Homo sapiens) (P08684 whole entry, looked up): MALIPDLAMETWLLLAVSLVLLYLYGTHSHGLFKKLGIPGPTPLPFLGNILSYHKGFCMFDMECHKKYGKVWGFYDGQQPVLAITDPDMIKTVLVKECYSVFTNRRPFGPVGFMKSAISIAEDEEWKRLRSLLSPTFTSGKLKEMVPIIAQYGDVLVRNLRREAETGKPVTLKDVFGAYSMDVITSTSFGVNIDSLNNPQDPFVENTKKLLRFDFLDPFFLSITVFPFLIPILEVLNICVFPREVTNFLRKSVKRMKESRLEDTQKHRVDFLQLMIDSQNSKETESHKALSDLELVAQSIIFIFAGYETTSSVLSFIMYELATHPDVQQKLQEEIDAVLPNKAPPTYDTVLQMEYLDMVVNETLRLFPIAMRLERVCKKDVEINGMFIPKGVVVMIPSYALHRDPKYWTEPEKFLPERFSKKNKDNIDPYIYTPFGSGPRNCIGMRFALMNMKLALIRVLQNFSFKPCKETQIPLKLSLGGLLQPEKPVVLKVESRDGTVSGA
Chain of Rap guanine nucleotide exchange factor 3 (Homo sapiens) (O95398 whole entry, looked up): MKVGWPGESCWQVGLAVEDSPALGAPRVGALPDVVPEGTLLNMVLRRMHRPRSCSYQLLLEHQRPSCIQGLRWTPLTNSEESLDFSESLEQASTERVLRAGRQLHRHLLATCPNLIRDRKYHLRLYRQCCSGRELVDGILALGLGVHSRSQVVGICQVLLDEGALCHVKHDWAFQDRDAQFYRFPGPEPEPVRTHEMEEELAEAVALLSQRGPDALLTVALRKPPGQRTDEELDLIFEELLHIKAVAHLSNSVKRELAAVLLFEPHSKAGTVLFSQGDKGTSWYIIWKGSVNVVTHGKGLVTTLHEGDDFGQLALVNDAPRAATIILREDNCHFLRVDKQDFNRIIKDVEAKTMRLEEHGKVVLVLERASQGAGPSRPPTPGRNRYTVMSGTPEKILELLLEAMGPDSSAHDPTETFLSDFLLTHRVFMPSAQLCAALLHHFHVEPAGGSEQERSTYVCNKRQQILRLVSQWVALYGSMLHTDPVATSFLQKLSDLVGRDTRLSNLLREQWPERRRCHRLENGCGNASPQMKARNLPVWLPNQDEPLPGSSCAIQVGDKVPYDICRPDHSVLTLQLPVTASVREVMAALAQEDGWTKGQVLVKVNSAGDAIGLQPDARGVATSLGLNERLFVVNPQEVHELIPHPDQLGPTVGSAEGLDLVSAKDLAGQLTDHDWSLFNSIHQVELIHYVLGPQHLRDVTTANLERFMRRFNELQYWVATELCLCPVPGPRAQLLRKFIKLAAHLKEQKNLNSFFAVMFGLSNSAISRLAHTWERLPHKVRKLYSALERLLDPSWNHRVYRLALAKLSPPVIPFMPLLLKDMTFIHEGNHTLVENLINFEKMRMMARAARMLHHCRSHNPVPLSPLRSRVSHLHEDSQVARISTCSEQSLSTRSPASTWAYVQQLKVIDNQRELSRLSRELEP
Chain of Rap guanine nucleotide exchange factor 4 (Homo sapiens) (Q8WZA2 whole entry, looked up): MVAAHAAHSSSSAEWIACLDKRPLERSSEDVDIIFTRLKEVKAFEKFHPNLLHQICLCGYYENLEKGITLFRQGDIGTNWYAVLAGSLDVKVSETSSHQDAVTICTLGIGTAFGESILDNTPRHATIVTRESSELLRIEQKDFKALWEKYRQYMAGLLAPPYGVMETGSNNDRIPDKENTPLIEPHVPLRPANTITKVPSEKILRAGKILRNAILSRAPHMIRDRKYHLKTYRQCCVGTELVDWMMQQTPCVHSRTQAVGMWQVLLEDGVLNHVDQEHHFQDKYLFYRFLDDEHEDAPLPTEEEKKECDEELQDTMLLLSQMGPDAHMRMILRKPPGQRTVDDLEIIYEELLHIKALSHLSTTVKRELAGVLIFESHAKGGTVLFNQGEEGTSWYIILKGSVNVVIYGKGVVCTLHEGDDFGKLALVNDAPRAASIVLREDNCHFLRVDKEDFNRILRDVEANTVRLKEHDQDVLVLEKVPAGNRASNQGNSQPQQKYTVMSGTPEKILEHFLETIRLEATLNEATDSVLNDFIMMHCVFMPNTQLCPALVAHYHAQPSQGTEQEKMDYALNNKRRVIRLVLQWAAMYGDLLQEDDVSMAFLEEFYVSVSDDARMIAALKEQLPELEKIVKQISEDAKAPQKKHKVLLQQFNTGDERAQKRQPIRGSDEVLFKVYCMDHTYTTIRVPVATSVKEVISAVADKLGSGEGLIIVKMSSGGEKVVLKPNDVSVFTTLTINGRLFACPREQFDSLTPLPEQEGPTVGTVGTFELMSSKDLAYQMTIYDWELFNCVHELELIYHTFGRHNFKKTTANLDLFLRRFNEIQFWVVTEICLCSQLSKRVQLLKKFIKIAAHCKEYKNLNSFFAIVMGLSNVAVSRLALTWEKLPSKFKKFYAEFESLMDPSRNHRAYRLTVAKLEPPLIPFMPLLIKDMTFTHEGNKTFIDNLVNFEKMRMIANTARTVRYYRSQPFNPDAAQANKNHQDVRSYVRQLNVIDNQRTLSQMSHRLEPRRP
Chain of Ubiquitin carboxyl-terminal hydrolase 1 (Homo sapiens) (O94782 whole entry, looked up): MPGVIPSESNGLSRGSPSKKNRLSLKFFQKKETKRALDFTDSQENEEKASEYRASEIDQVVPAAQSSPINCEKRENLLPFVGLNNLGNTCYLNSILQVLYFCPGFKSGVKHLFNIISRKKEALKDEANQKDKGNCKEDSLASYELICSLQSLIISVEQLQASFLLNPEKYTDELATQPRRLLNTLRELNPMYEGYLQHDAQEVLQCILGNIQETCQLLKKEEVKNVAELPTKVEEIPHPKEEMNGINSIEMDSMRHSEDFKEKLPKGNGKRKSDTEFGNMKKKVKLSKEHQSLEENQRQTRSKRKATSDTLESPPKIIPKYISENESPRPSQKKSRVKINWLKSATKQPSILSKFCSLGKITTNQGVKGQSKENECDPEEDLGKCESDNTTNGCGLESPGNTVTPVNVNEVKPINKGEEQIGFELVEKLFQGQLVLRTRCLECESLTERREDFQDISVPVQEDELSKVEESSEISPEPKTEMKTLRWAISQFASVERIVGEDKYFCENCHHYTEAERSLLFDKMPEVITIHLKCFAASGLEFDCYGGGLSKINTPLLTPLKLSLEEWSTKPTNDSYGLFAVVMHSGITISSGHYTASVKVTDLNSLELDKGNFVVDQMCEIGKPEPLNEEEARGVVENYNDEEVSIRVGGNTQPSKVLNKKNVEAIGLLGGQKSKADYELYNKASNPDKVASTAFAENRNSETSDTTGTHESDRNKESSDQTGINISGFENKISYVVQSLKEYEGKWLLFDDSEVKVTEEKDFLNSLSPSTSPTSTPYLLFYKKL
Chain of Glucocorticoid receptor (Homo sapiens) (P04150 whole entry, looked up, the tested form may be a part): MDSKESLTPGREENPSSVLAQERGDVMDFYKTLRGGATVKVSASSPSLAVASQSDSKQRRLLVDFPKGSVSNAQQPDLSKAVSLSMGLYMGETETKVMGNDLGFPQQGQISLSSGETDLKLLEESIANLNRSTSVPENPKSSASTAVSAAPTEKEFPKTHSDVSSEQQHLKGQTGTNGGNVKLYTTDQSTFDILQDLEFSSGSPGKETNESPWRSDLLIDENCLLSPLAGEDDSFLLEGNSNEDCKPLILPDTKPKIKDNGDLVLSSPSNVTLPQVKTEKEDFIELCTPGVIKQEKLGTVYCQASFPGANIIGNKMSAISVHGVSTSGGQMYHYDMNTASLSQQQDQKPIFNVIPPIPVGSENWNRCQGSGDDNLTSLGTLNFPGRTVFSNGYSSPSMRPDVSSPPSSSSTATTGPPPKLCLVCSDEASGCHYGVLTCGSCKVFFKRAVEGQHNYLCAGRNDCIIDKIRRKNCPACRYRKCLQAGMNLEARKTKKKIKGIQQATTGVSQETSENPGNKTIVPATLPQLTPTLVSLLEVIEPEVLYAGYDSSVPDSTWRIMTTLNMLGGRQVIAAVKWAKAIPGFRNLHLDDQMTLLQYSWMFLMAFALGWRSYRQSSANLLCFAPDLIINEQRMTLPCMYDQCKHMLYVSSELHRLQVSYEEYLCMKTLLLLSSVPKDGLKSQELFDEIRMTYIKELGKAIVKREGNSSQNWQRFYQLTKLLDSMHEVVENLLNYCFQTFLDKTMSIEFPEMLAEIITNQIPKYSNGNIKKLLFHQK
Chain of Cytochrome P450 1A2 (Homo sapiens) (P05177 whole entry, looked up): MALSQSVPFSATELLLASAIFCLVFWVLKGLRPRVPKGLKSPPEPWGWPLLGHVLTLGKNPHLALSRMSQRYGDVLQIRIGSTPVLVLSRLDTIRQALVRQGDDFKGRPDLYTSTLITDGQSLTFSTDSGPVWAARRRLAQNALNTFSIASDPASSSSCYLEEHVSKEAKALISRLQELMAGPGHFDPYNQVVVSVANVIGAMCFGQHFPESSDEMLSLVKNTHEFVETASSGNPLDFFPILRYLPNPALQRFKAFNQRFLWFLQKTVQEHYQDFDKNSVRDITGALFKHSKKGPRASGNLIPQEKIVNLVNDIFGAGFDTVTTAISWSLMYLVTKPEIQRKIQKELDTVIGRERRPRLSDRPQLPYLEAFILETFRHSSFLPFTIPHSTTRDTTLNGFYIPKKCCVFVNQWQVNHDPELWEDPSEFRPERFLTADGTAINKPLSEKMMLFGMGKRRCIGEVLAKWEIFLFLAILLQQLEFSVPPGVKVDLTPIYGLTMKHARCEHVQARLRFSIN
Chain of DNA dC->dU-editing enzyme APOBEC-3G (Homo sapiens) (Q9HC16 whole entry, looked up): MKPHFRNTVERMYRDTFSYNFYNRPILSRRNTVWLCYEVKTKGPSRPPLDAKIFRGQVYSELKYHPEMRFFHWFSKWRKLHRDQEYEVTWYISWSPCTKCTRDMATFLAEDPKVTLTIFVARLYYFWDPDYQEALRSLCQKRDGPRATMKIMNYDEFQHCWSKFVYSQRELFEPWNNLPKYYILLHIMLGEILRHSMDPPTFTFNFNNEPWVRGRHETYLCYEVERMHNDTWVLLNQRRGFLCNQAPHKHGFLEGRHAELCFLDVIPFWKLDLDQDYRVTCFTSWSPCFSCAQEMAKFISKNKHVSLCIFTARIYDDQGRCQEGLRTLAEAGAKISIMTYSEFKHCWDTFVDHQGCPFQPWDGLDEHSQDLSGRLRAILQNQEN

O=C(Nc1cc(C(=O)Nc2ccccc2C(=O)O)cc(C(=O)Nc2ccccc2C(=O)O)c1)c1ccccc1
active: Potency [1] 2.24 µM
inactive: Potency [2] | activation [3] 5.98% [at 17.1 µM, percent relative to cAMP agonist control] | Potency [4] | activity change, negative = inhibition [5] 11.5% [at 30.8 µM] | activation [6] 19.7% [at 30.8 µM]

O=C(Cn1c(=O)oc2cc(S(=O)(=O)N3CCCCC3)ccc21)N1CCc2ccccc2C1
inactive: Potency [1] | Potency [2] | Potency [3] | Potency [4] | Potency [5] | Potency [6]

CCc1ccc(-c2nc(CS(=O)CC(=O)NCc3cccnc3)c(C)o2)cc1 (stereo not drawn)
inactive: Potency [1] | Potency [2] | Potency [3] | Potency [4] | Potency [5] | Potency [6]

CCOc1ccc(CCNC(=O)c2cccc(S(=O)(=O)N3CCCCC3)c2)cc1OCC
inactive: Potency [1] | Potency [2] | Potency [3] | Potency [4] | Potency [5] | Potency [6]

O=C(O)CN1C(=O)/C(=C\c2cccc(OCc3ccc(Cl)cc3Cl)c2)SC1=S
inactive: Potency [2] | activation [3] 19.7% [at 17.1 µM, percent relative to cAMP agonist control] | activity change, negative = inhibition [5] -5.98% [at 30.8 µM] | activation [6] 8.88% [at 30.8 µM]
active: Potency [1] 44.7 µM | Potency [4] 301 nM

COc1ccc(/C=C2\SC(=S)N(NS(=O)(=O)c3ccc(C)cc3)C2=O)c(OC)c1
inactive: Potency [2] | activation [3] 6.75% [at 17.1 µM, percent relative to cAMP agonist control] | Potency [4] | activity change, negative = inhibition [5] 7.67% [at 30.8 µM] | activation [6] 20% [at 30.8 µM]
active: Potency [1] 14.1 µM

CCCc1cc(=O)oc2c3c(cc(OCC(=O)NCc4ccccn4)c12)OC(C)(C)CC3
inactive: Potency [1] | Potency [2] | Potency [3] | Potency [4] | Potency [5] | Potency [6]

Cc1ccc(S(=O)(=O)N2[C@@H](c3ccc(Cl)cc3)C(C(=O)O)=CC[C@H]2c2ccc(C(C)C)cc2)cc1
active: Potency [1] 42.6 µM
inactive: Potency [2] | Potency [3] | Potency [4] | Potency [5] | Potency [6]

Cc1onc(-c2c(F)cccc2Cl)c1C(=O)OCC(=O)N(C)c1ccccc1
inactive: Potency [1] | Potency [2] | activation [3] 4.47% [at 17.1 µM, percent relative to cAMP agonist control] | Potency [4] | activity change, negative = inhibition [5] -6.38% [at 30.8 µM] | activation [6] 12.2% [at 30.8 µM]

CCOc1ccccc1NC(=O)COC(=O)c1ccc(S(=O)(=O)N2CCCC2)cc1
inactive: Potency [1] | Potency [2] | Potency [3] | Potency [4] | Potency [5] | Potency [6]

Cc1ccc(NC(=O)CN2C(=O)N/C(=C/c3ccccc3OCc3cccc(C(=O)O)c3)C2=O)cc1
inactive: Potency [2] | activation [3] -10.8% [at 17.1 µM, percent relative to cAMP agonist control] | Potency [4] | activity change, negative = inhibition [5] -1.86% [at 30.8 µM] | activation [6] 5.98% [at 30.8 µM]
active: Potency [1] 31.6 µM

COc1c(-c2ccccc2)oc2c(ccc3occc32)c1=O
inactive: Potency [8] > 46 µM | Potency [9] > 46 µM | outcome [10]
active: Potency [7] 25.1 nM

Cc1ccc(S(=O)(=O)NC(=O)Cn2nnc(-c3ccccc3)c2COc2ccc3ccccc3c2)cc1
inactive: Potency [2] | Potency [3] | Potency [4] | Potency [5]

COC(=O)c1sc(-c2ccc(C(C)(C)C)cc2)cc1NC(=O)c1ccccc1C(=O)O
inactive: Potency [2] | activation [3] 5.26% [at 17.1 µM, percent relative to cAMP agonist control] | Potency [4] | activity change, negative = inhibition [5] -19.7% [at 30.8 µM] | activation [6] 9.25% [at 30.8 µM]

COC(=O)C1=CN(Cc2ccc(OC)c(OC)c2)C=C(C(=O)OC)C1c1cccc(F)c1
inactive: Potency [2] | Potency [3] | Potency [4] | Potency [5]

Oc1ccc(/C=N/Nc2ncnc3c2ncn3Cc2ccccc2)cc1O
inactive: Potency [2] | activation [3] 4.96% [at 17.1 µM, percent relative to cAMP agonist control] | Potency [4] | activity change, negative = inhibition [5] -13.7% [at 30.8 µM] | activation [6] 1.06% [at 30.8 µM]

CC(=O)C1CCC2C3CC(C)C4=CC(=O)CC[C@@]4(C)C3C(O)C[C@@]12C (stereo partly drawn)
inactive: Potency [11] | Potency [12] | Potency [13] | Potency [14]

CCNC(=O)C1(C)CCN(C(=O)c2ccc(C(=O)OC)cc2)C1 (stereo not drawn)
inactive: Potency [2] | Potency [3] | Potency [4] | Potency [5]

O=C(COc1ccccc1Cl)Nc1cccc(S(=O)(=O)NC2=NCCCCC2)c1
inactive: Potency [2] | Potency [3] | Potency [4] | Potency [5] | Potency [6]

CC(C)C1=CC2=CC[C@@H]3[C@](C)(CO)CCC[C@]3(C)C2CC1 (stereo partly drawn)
inactive: Potency [15] | Potency [12] | Potency [13]

C[C@@H]1OC(OC2C(OC3CC[C@@]4(C)C5CC=C6C7CC(C)(C)CC[C@@]7(C(=O)O)CCC6(C)C5(C)CCC4[C@]3(C)CO)OCC(O)C2O)C(O)C(O)C1O (stereo partly drawn)
inactive: Potency [15] | Potency [13] | Potency [14]

CCOC(=O)c1sc(N=NC2=C(O)CCCC2=O)c(C(=O)OCC)c1C
inactive: Potency [2] | activation [3] -2.58% [at 17.1 µM, percent relative to cAMP agonist control] | Potency [4] | activity change, negative = inhibition [5] -17% [at 30.8 µM] | activation [6] 6.27% [at 30.8 µM]

CCOC(=O)c1c(/N=C/C2=C(O)CC(C)(C)CC2=O)sc(C)c1C
inactive: Potency [2] | activation [3] 5.64% [at 17.1 µM, percent relative to cAMP agonist control] | Potency [4] | activity change, negative = inhibition [5] -9.9% [at 30.8 µM] | activation [6] 1.97% [at 30.8 µM]

Cn1c(=O)[nH]c2nc[nH]c2c1=O
inactive: Potency [15] | Potency [12] | Potency [13] | Potency [14]

O=C(CSc1nnc(SCc2ccccc2)s1)N/N=C/C=C/c1ccco1
inactive: Potency [2] | activation [3] 3.41% [at 17.1 µM, percent relative to cAMP agonist control] | Potency [4] | activity change, negative = inhibition [5] -6.93% [at 30.8 µM]

COC(=O)c1ccccc1NC(=O)CN1C(=O)COc2ccccc21
inactive: Potency [2] | Potency [3] | outcome [4] inactive [at 12.7 µM] | Potency [5]

CC(=O)Nc1ccc(S(=O)(=O)NCCC(=O)Nc2cc(C)ccn2)cc1
inactive: Potency [2] | Potency [3] | Potency [4] | Potency [5]
